Screen size: about 5,700 compounds; about 280 (4.9%) were called active. No rule for the calls is given here. A selection follows.

This assay is described as follows: exo-erythrocytic parasite development inhibition – imaging, Malaria Box, P. yoelii, HepG2-A16-CD81EGFP, dose response (AID 602156). As to conditions: P. yoelii liver stage in HepG2-A16-CD81EGFP.
Consider `CC(C)(C)CC(=O)NCCCCNc1ccnc2cc(Cl)ccc12`, for which the outcome was inactive.

For the compound `O=C(Nc1ccc(-c2nc3ccccc3[nH]2)cc1)c1cccc(C(=O)Nc2ccc(-c3nc4ccccc4[nH]3)cc2)n1`, the result was inactive.

As for `O=C(Nc1ccc(-c2nc3ccccc3[nH]2)cc1)c1ccc(-c2cccc([N+](=O)[O-])c2)o1`, the result was inactive.

As for `CCc1ccccc1N(CC(=O)NC1CCCCC1)C(=O)CCC(=O)Nc1ccccn1`, the compound was called inactive.

As to `Oc1ccc(-c2ccccc2)cc1CNC1CCCCC1`, the result was inactive.

Regarding `CCOC(=O)c1c(C)[nH]c(C)c1S(=O)(=O)N1CCCC(C(=O)N2CCN(c3cccc(C)c3C)CC2)C1` (stereo not given), the result was inactive.

`CC1CN(C(=O)C(Cc2c[nH]c3ccccc23)NC(=O)CCl)CCN1C(=O)Nc1ccccc1` (stereo not given): the call was inactive.

Consider `Cc1ccc(C=Cc2ccc3ccccc3[n+]2C)cc1`, for which the compound was classed as inactive.

As for `COc1ccc(-c2c[n+](CC(=O)c3ccccc3)c3n2CCC3)cc1`, the outcome was inactive.

On to `COc1ccc(OC)c(-c2ccc(O)c(CNCC(C)c3ccccc3)c2)c1` (stereo not given), for which the outcome was inactive.

As for `Fc1cc(F)c(C2SCCN2C(=S)Nc2cccc(C(F)(F)F)c2)c(F)c1` (stereo not given), the call was inactive.

On to `COc1cccc2cc(C(=O)Nc3cccc(C(F)(F)F)c3)c(=O)oc12`, for which the result was inactive.

On to `CC(C)(C)CC(C)(C)Nc1c(-c2ccccc2OC(=O)c2cccc(Br)c2)nc2ccccn12`, for which the compound was called inactive.

As for `COc1ccccc1C=CC1=NC(=Cc2ccc(SC)cc2)C(=O)O1`, the result was inactive.

`O=C(Cn1cc([N+](=O)[O-])nc1[N+](=O)[O-])N1CCN(c2ccc(F)cc2)CC1`: the compound was classed as inactive.

On to `CCOc1ccc(C=C2SC(=Nc3ccccc3)NC2=O)cc1OC`, for which the call was inactive.

In the case of `CCOC(=O)C1CCN(C(=O)CN2C(=O)c3ccccc3C2c2c[nH]c3ccccc23)CC1` (stereo not given), the compound was classed as inactive.

Regarding `N#CC(=Cn1cc(Cc2ccc(Cl)cc2Cl)c2ccccc21)c1nn(CCO)c(N)c1C#N`, the result was inactive.

Regarding `Cc1nnc2sc(SCc3ccc([N+](=O)[O-])cc3)nn2c1=O`, the outcome was inactive.

For `CC1CCN(S(=O)(=O)c2ccc(C(=O)NCc3ccco3)cc2)CC1`, the compound was called inactive.

`CCN1CCCC1CNc1ncnc2c1[nH]c1ccc(C)cc12` (stereo not given): the compound was classed as inactive.

Take `c1ccc(CCCNc2ccnc3cc4ccccc4cc23)cc1`: the call was inactive.

Consider `COCCn1c(SCC(=O)c2ccc(C)cc2C)nnc1-c1ccco1`, for which the outcome was inactive.

Take `CCN(CC)CCNc1ncnc2c1[nH]c1ccc(Br)cc12`: the result was inactive.

As for `CC(C)CNC(=O)c1cnc(NCCCN2CCCC2)nc1NCC1CCCCC1`, the compound was classed as inactive.

As to `CC[n+]1c(/C=C2\Sc3oc4ccccc4c3N2C)ccc2cc(C)ccc21`, the outcome was inactive.

As for `c1ccc(Nc2nc(NCC3CCCO3)c3ccccc3n2)cc1` (stereo not given), the call was inactive.

Regarding `COc1ccccc1N1C(=N)SC(=Cc2ccc(OCc3ccccc3F)cc2)C1=O`, the compound was called inactive.

Take `CC[N+](CC)=c1scc(-c2ccc([N+](=O)[O-])cc2)s1`: the result was inactive.

Consider `COc1cc(C(=O)NCCc2cc3ccccc3[nH]2)ccc1OC1CCN(CC(c2ccccc2)c2ccccc2)CC1`, for which the compound was called inactive.

Turning to `O=C(NCCCCCCCCCCNC(=O)Nc1ccc(C2=NCCCN2)cc1)Nc1ccc(C2=NCCCN2)cc1`, the compound was classed as inactive.

Consider `COc1ccc(-c2csc3nc(COc4cccc(C)c4)nn23)c(O)c1`, for which the call was inactive.

Turning to `CCCCN(C)C(=O)CSc1nc(NCc2ccccc2)c2ccccc2n1`, the compound was classed as inactive.

On to `Cc1ccc(N=C2SC(=Cc3c(Cl)cccc3Cl)C(=O)N2c2ccc(C)c(C)c2)cc1C`, for which the result was inactive.

Consider `CCCCCCC(=O)Oc1ccccc1-c1nc2ccccn2c1NC(C)(C)CC(C)(C)C`, for which the compound was classed as inactive.

In the case of `CN(CCCNc1ccnc2cc(Cl)ccc12)C(=O)c1ccc(Cl)c(Cl)c1`, the compound was classed as inactive.

On to `Cc1c(Cl)cccc1NC(=O)C1C(C(=O)O)C2C=CC1C21CC1` (stereo not given), for which the compound was classed as inactive.

Take `CCCCCCN(C(=O)c1ccccc1)C(CC)c1nc2ccccc2c(=O)n1-c1ccccc1OC` (stereo not given): the result was inactive.

For the compound `CCCCCN(C(=O)c1ccc(Br)cc1)C(CC)c1nc2ccccc2c(=O)n1-c1ccccc1OC` (stereo not given), the compound was classed as inactive.

Take `O=c1c2c(nc3cc(-c4ccc(-c5ccccc5)cc4)[nH]n13)CCCC2`: the compound was called inactive.

As for `O=c1c2c(nc3cc(-c4ccc(Cl)cc4)[nH]n13)CCCC2`, the outcome was inactive.

For the compound `Cc1cccc(OCC(=O)Nc2cccc(NC(=O)COc3cccc(C)c3)n2)c1`, the compound was classed as inactive.

On to `CCc1ccc(C(C)=NNc2nc(-c3ccccc3)cc(=O)[nH]2)cc1`, for which the compound was called inactive.

Consider `Cc1cccc(NS(=O)(=O)c2ccc3[nH]c(=O)ccc3c2)c1C`, for which the compound was classed as inactive.

For the compound `COc1cc(/C=C(\C#N)c2nc3ccccc3[nH]2)ccc1OCc1ccc(C)cc1`, the result was inactive.

Consider `Clc1ccc(Nc2nc(Nc3ccc(Cl)cc3)c3ccccc3n2)cc1`, for which the call was inactive.

`CCc1ccc(-n2c(C(CC)N(CCc3ccccc3)C(=O)c3cc(OC)cc(OC)c3)nc3ccccc3c2=O)cc1` (stereo not given): the call was inactive.

`CCCCCCN(C(=O)COCc1ccccc1)C(C)c1nc2ccccc2c(=O)n1-c1cccc(Cl)c1C` (stereo not given): the outcome was inactive.

Consider `Cc1ccc2c(c1)c(-c1ccccc1)c(-c1ccccc1)n2CC(O)CN1CCN(Cc2ccccc2)CC1` (stereo not given), for which the outcome was inactive.

Turning to `CC1CC(C)CN(c2ccc([N+](=O)[O-])cc2-c2nn[nH]n2)C1` (stereo not given), the result was inactive.

`COc1ccc(C=NNc2nc3ccc(Cl)cc3[nH]2)cc1OC`: the result was inactive.

In the case of `COc1ccc(C=C2SC(=N)N(c3ccc4c(c3)OCO4)C2=O)cc1OC`, the compound was called inactive.

Consider `COc1ccc(C(OCC(=O)N2CCN(Cc3ccccc3)CC2)c2ccccc2)cn1` (stereo not given), for which the result was inactive.

For `O=C(Nc1ccc(C2=NCCN2)c(Cl)c1)c1cccc(C(=O)Nc2ccc(C3=NCCN3)c(Cl)c2)c1`, the result was inactive.

For `CC1CC(C)CN(S(=O)(=O)c2ccc(C(=O)Nc3ccc(-c4nc5ccccc5o4)cc3)cc2)C1` (stereo not given), the result was inactive.

As to `Cc1ccc2cc3c(N)c4cccc(C)c4nc3nc2c1`, the compound was classed as inactive.

As for `CCOc1ccc(Nc2[nH]c(=O)sc2C2=c3cc(Br)ccc3=NC2=O)cc1`, the compound was classed as inactive.

On to `Cc1ccc(O)c(NC(=O)c2cnn3c(C(F)(F)F)cc(-c4ccc(F)cc4)nc23)c1`, for which the compound was called inactive.

On to `O=C(C=Cc1cccnc1)C12CC3CC(CC(C3)C1)C2`, for which the call was inactive.

In the case of `O=C1NN(c2ccccc2)C(=O)C1=C1C(=O)N(Cc2cccc3ccccc23)c2ccccc21`, the outcome was inactive.

With `Cc1cc2ncn(N=Cc3cccnc3)c2cc1C`, the compound was classed as inactive.

Consider `CCOC(=O)c1c(C)n(-c2ccccc2)c2ccc(OC(=O)c3ccccc3NC(=O)CC)cc12`, for which the result was inactive.

On to `CC(C)=CCCC(C)=CCCC(C)NCCN1CCNCC1` (stereo not given), for which the compound was called inactive.

As for `C=CCNC(=O)c1ccc2c(c1)N=CN(CCOc1ccccc1)C2`, the result was inactive.

For the compound `Cn1c(SCC2CCCO2)nnc1C1CCN(C/C=C/c2ccccc2)CC1` (stereo not given), the compound was classed as inactive.

Regarding `Cc1cc(S(=O)(=O)N2CCN(Cc3ccccc3)CC2)ccc1-n1cnnn1`, the compound was classed as inactive.

For `COc1ccc(S(=O)(=O)ON=C2C=C(C(C)C)C(=O)C=C2C)cc1`, the outcome was inactive.

In the case of `COc1ccc(NC(=O)C2c3ccccc3C(=O)N(CC(C)C)C2c2cccs2)cc1OC` (stereo not given), the call was inactive.

Turning to `COc1ccc(NC(=O)/C=C/c2ccccc2Cl)cc1`, the compound was called inactive.

Take `O=C1CC(c2ccccc2)CC2=C1C(c1cc(F)ccc1F)Nc1ccccc1N2` (stereo not given): the compound was classed as inactive.

For `CC(c1nc2ccccc2c(=O)n1-c1ccc(Br)cc1)N1CCN(S(=O)(=O)c2ccc3ccccc3c2)C(C)C1` (stereo not given), the compound was classed as inactive.

In the case of `CCCCC(CC)C(=O)N1CCN(C(C)c2nc3ccc(Cl)cc3c(=O)n2C)CC1` (stereo not given), the compound was called inactive.

As to `CCCCCCCCC(=O)N1CCN(C(CC)c2nc3ccccc3c(=O)n2C)CC1` (stereo not given), the outcome was inactive.

Take `CC(c1nc2ccc(Cl)cc2c(=O)n1C)N1CCN(C(=O)C(C)(C)C)CC1` (stereo not given): the outcome was inactive.

As to `CCCCCCCCCC(=O)N1CCN(C(CC)c2nc3ccccc3c(=O)n2C)CC1` (stereo not given), the outcome was inactive.

In the case of `CCC(NC1CCCCC1)c1nc2ccccc2c(=O)n1C` (stereo not given), the result was inactive.

In the case of `COc1ccc(/C=C2\N=C(c3ccc(Cl)cc3)N(c3ccccc3)C2=O)cc1OC`, the call was inactive.

Turning to `O=C(NCCCNC(=O)Nc1cccc(C2=NCCN2)c1)Nc1cccc(C2=NCCN2)c1`, the call was inactive.

Consider `CC(C)c1ccc(NC(=O)C=Cc2ccccc2Cl)cc1`, for which the result was inactive.

As to `COC(=O)c1sccc1S(=O)(=O)N1CCCC(c2[nH]ncc2-c2ccccc2)C1` (stereo not given), the result was inactive.

In the case of `Cc1cccc(Nc2nc3nonc3nc2NN=Cc2cccs2)c1C`, the compound was classed as inactive.

For the compound `O=C(NCCC(c1ccccc1)c1ccccc1)c1cccc([N+](=O)[O-])c1`, the outcome was inactive.

Regarding `COC(=O)c1ccc(C=NNc2cc(C)nc3ccc(OC)cc23)cc1`, the compound was classed as inactive.

For the compound `O=S(=O)(/C=C/c1ccccc1)NCCCCNc1ccnc2cc(Cl)ccc12`, the call was inactive.

`CCN(CC)Cc1cc(Nc2nc3ccccc3[nH]2)cc(CN(CC)CC)c1O`: the call was inactive.

In the case of `CC[n+]1c(C=C2Sc3ccccc3N2C)ccc2ccc(C)cc21`, the compound was classed as inactive.

Regarding `O=C(CNCCc1ccccc1)NC(c1ccccc1)c1ccccc1`, the call was inactive.

With `O=C(c1c2c(nc3ccccc13)CCC2)N1CCc2ccccc21`, the call was inactive.

As to `O=C(O)c1cc([N+](=O)[O-])ccc1Oc1cncc(Cl)c1`, the result was inactive.

Consider `CCCN(CCC)CC(O)COc1ccccc1C(=O)Nc1ccccc1` (stereo not given), for which the compound was called inactive.

In the case of `CCn1c(SCC(=O)N(c2ccccc2)c2ccccc2)nc2sc3c(c2c1=O)CCN(C)C3`, the result was inactive.

As to `Cc1cccc(CCNc2cc(C)nc3ncnn23)c1`, the compound was called inactive.

Turning to `COc1ccccc1N1CCN(C(=O)Nc2ccc3ccccc3c2)CC1`, the compound was classed as inactive.

For `Oc1ccc(-c2cnccn2)cc1CNC1CCN(Cc2ccccc2)CC1`, the call was inactive.

As to `CC1(C)C2CCC1(C)C(NCc1ccccc1O)C2` (stereo not given), the outcome was inactive.

Turning to `COc1ccc(OC)c(-c2ccc(O)c(CNCc3ccccc3OC)c2)c1`, the compound was classed as inactive.

Take `COc1ccc(CNC(=O)C2CNCC2c2ccc(C(F)(F)F)cc2)cc1` (stereo not given): the compound was classed as inactive.

Consider `COc1cccc(CNC(=O)[C@@H]2CNC[C@H]2c2ccc(C(F)(F)F)cc2)c1`, for which the compound was called inactive.

Regarding `CCCCCN1/C(=C\C=C\c2n(CC)c3cc(Cl)c(Cl)cc3[n+]2CCCCC)N(CC)c2cc(Cl)c(Cl)cc21`, the call was inactive.

Turning to `COc1ccc(-c2cc(C(=O)NCc3cccnc3)no2)cc1OC`, the compound was called inactive.

(Values after PubChem BioAssay AID602156 (GNF / Scripps Winzeler lab, 2011).)
